High-throughput results (PubChem)
gsp agonist – activates gsp, the McCune-Albright syndrome mutation; gsp mutant cells, cAMP HTRF, 30 min; Potency, µM (doses to about 76.9 µM), for the others: at the highest dose activation (cAMP increase), actives largely listed as activators; AID 624287; 340,000 tested, 0.13% active; active = well fitted activation curve with a large enough effect; inconclusive = small, poorly fitted or top-dose-only effect, or another doubt; inactive = no such curve, though single readings can be large or run the other way; cell line not stated here;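 note: phosphodiesterase inhibitor Ro 20-1724 added with compounds to block cAMP breakdown; potency is the fitted concentration of half-maximal effect; nearly all actives have a fitted effect of over 60% in size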
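Cells stably selected in G418 were plated at 2000/well, grown 16-24 hr, then given compounds in DMSO with the PDE inhibitor […] (300 uM solution added) for 30 min at 37C; cAMP was read by HTRF.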
RXFP1 antag – RXFP1 (human) relaxin receptor antagonism; HEK293-RXFP1, relaxin-stimulated cAMP HTRF, 30 min; hits give low values; activity change, negative = inhibition, % at 57.5 µM; 350,000 tested, 0.59% active; Q9HBX9;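 active = activity change of -60% or lower, but not beyond a set lower limit; inconclusive = change between -60% and -40%, or beyond the set limit; inactive = change above -40%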; note: % is set by controls: 0 for no effect and ±100 for the full control effect
gsp antagonist – gsp mutant antagonism | gsp-mutant cells, cAMP HTRF, 30 min | Potency, µM (doses to about 76.9 µM), inactives show top-dose activity change, negative = inhibition, most hits filed as inhibitors | 340,000 tested, 0.4% active; calls by dose curve; cell line not stated here;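 note: intracellular cAMP measured with PDE inhibitor Ro 20-1724 present during compound exposure; potency is the fitted concentration of half-maximal effect; % is set by controls: 0 for no effect and ±100 for the full control effect; nearly all actives have a fitted effect of over 65% in size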
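Cells, 2000/well, grown 16–24 h in DMEM 10% FBS with 0.5 mg/ml G418, then compounds plus […] (300 uM addition stock), 30 min at 37C. cAMP read by HTRF (cAMP-d2 and anti-cAMP antibody-K in lysis buffer) after 30 min RT.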
RXFP1 agonist – RXFP1 (human) receptor agonism; HEK293T-RXFP1 cAMP TR-FRET, 30 min; response scale: percent of porcine relaxin response, buffer zero; Potency, µM (series often up to 57.5 µM), inactives show top-dose activation, hits mostly activators; 370,000 tested, 0.3% active; AID 2676; active = well fitted activation curve with a large enough effect; inconclusive = small, poorly fitted or top-dose-only effect; note: potency is the fitted concentration of half-maximal effect; % is set by controls: 0 for no effect and ±100 for the full control effect; nearly all actives have a fitted effect of over 60% in size
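Agonist response is measured as cAMP accumulation in an RXFP1-transfected HEK293T line under PDE4 inhibition. Values are scaled between buffer-only and 29 nM porcine relaxin, and EC50s come from standard Hill equation fits.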
Active calls of the source: *; u = inconclusive; x = no result shown; [ ] = another dose, or the depositor's remark. The list is not random: actives were taken first. Their share in the collection is about 0.9%.

SMILES	gsp agonist	RXFP1 antag	gsp antagonist	RXFP1 agonist
O=C(COc1ccc2ccccc2c1)NNC(=O)Cc1cccc2ccccc12	0%	-15	-4%	4%
Oc1c(C(c2ccccc2)N2CCC(O)CC2)sc2nc(-c3ccco3)nn12 (stereo unspecified)	x	11	x	-1%
O=C(Nc1ccc(N2CCCCC2)cc1)c1ccccn1	u	-72*	-9%	1%
COc1cc(C2c3c(-c4ccccc4)n[nH]c3C(=O)N2c2ccccc2)ccc1O (stereo unspecified)	1%	4	0%	1%
Cc1cc(NC(=O)CCn2c(=O)c3cccn3c3cccnc32)ccc1Br	x	-7	x	u
CCS(=O)(=O)N1CCc2cc(C(=O)NCc3ccccc3Cl)ccc21	x	x	x	-6%
CCCOc1cccc(C2/C(=C(/O)c3ccc4c(c3)CC(C)O4)C(=O)C(=O)N2CCN2CCOCC2)c1 (stereo unspecified)	u	17	-3%	25µM*
Clc1ccc(C2=NNC(=NCc3ccccc3)SC2)cc1	12%[15.4 µM]	-16	7.1µM*	-1%
COc1ccc2cc(C=O)ccc2c1	x	-28	x	x
CCC(=O)NC(c1ccc([N+](=O)[O-])cc1)c1c(O)ccc2ccccc12 (stereo unspecified)	-67%	-20	u	-1%
CCN(CC)c1ccc(NC(=O)Cn2c3ncccc3c(=O)n2-c2ccccc2)c(C)c1	x	8	x	0%
CC(C)=C1C2CCC1C(C(=O)Nc1sc(C)c(-c3ccc(C(C)C)cc3)c1C(N)=O)C2C(=O)O (stereo unspecified)	0%	-3	32µM*	0%
Cc1ccc(-n2c(Cl)c(Cl)nc(Cl)c2=O)cc1	-15%[15.4 µM]	-103*	5%	-3%
COc1ccc(C(=O)N=C2SC3CS(=O)(=O)CC3N2c2ccc(N(C)C)cc2)cc1OC (stereo unspecified)	u	-76*	0%	29%
CCOC(=O)c1c(/N=C/N(C)C)sc(/C=N/Nc2ccccc2)c1-c1ccc(Cl)cc1	13µM*	1	7%	1%
COc1ccc(CCNS(=O)(=O)c2cc3c4c(c2)C(C)C(=O)N4CCC3)cc1OC (stereo unspecified)	-11%	-92*	-5%	-1%
CC(=O)/C=C/C=C1/C2CCC(C2)C1(C)C (stereo unspecified)	x	-20	x	x
CCCCN1C(C(=O)c2ccccc2)=C(OC(C)=O)c2ccccc2S1(=O)=O	x	-63*	x	3%
Cc1cc(N)n2nc(C)c(-c3ccc(Cl)cc3)c2n1	3%[15.4 µM]	0	x	-1%
O=C(NC1CCCCC1)c1cc2c(Cl)nc3ccccc3c2s1	x	x	x	0%
Nc1ncccc1C(=O)OCC(=O)N1CCN(S(=O)(=O)c2ccc(Cl)cc2)CC1	2%	0	-8%	1%
O=C1NC(=S)SC1=Cc1ccc(F)cc1	-2%	-27	-8%	x
Cc1cc(C)cc(NC(=O)CCn2c(=S)[nH]c3ccccc3c2=O)c1	-4%	-32	-2%	0%
Cc1cc(N2C(=O)C(O)=C(C(=O)c3cc4ccccc4o3)C2c2ccc(Br)cc2)no1 (stereo unspecified)	3.5µM*	10	-4%	22µM*
CCCn1c(SCC(=O)N2CCc3ccccc3C2)nc2c1c(=O)n(C)c(=O)n2C	32µM*	4	11%	u
SMILES	gsp agonist	RXFP1 antag	gsp antagonist	RXFP1 agonist
CCOc1ccc(C(=O)C(CCC(CN(C)C)C(=O)c2ccc(OCC)cc2)CN(C)C)cc1 (stereo unspecified)	u	u	-14%	1%
COC(=O)CSc1nc2sccc2c(=O)n1-c1ccccc1	-3%[15.4 µM]	-4	6%	2%
Cc1ccc(C(=O)c2cn(CC(=O)Nc3ccc(C)cc3Cl)c3nc(C)ccc3c2=O)cc1	x	-13	x	u
O=C(NCCN1CCN(c2cccc(Cl)c2)CC1)c1ccc(CSc2nc3ccncc3[nH]2)cc1	17%	-5	32µM*	3%
CC(C)(C)c1ccc(C(=O)Nc2ccc(F)cc2)s1	17%	u	2%	32µM*
Cn1c(=O)c2sccc2n2c(CCCC(=O)NCc3ccc4c(c3)OCO4)nnc12	35µM*	8	-1%	u
Cc1cccc(NC(=O)C2CCN(S(=O)(=O)c3c(C)c(C)cc(C)c3C)CC2)n1	34%	-79*	-7%	-2%
Brc1ccc(OCc2ccccc2)c(CNCc2ccncc2)c1	-28%	-89*	u	-1%
Cc1cccc(NC(=O)c2cc(NC(=O)C3CCCCC3C(=O)O)ccc2N2CCCCC2)c1 (stereo unspecified)	-38%	2	35µM*	-1%
